# PubChem BioAssay AID686978 (National Center for Advancing Translational Sciences (NCATS), 2013)
# The campaign covered roughly 420,000 compounds. About 64,000 (15%) were called active. Another 27% or so got no clear call; they are omitted. The list is a sample of the results. Values without a mark were called inactive. The call rests on the fitted dose curve; in most records, active means well fitted inhibition curve with a large enough effect; inconclusive means small, poorly fitted or top-dose-only effect; inactive means flat fitted curve, though single readings scatter.
# Assay: qHTS for Inhibitors of human tyrosyl-DNA phosphodiesterase 1 (TDP1): qHTS in cells in absence of CPT; further: nearly all actives have a fitted effect of over 55% in size
# Details: DT40 Tdp1-/- hTDP1 cells, no CPT, ATP luminescence, 48 h; activity change, negative = growth inhibition: at 46.2 µM (top of the series)
# Summary of the method: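 Growth kinetics read by CellTiter-Glo luminescence after ≥48 hr at 37 °C. Cells: DT40 Tdp1-/- stably carrying human TDP1, 400 per well, compound exposure in the absence of CPT (DMSO vehicle).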
# On the % scale 0 is the no-effect control and ±100 the full control effect; potency means the concentration at half of the fitted maximal effect.
SMILES,"activity change, negative = growth inhibition [%]",Potency
O=C(Nn1cc(C(=O)N2CCN(c3ccccc3F)CC2)c2ccccc2c1=O)c1cnccn1,,13 µM (active)
O=C(Nc1cc(S(=O)(=O)N2CCOCC2)ccc1Cl)c1cc(=O)c2ccccc2o1,,20.6 µM (active)
COC(=O)[C@H]1Cc2cnoc2C[C@]1(C)C(=O)O,2.02,
Cc1ccc(Nc2nc(CSc3nnnn3-c3ccccc3)cc(=O)[nH]2)cc1,,18.4 µM (active)
COc1ccc(C(=O)OCC(=O)NCC2CCCO2)cc1[N+](=O)[O-] (centres undefined),12.4,
O=C(Cn1c(=S)nc2ccccn21)N1CCc2ccccc2C1,-9.89,
CCOC(=O)c1cccc(NC(=O)CCn2nnc3ccccc32)c1,-14.5,
O=C(COc1ccc(S(=O)(=O)NCCc2ccccc2)cc1)N1CCCC1,-19.6,
O=C(Cc1ccc(Br)cc1)N1CCN(c2ccccn2)CC1,-23.2,
C/C=N/NC(=O)CCCC(=O)N/N=C/C,7.5,
O=C(CSc1oc(-c2ccccc2)nc1S(=O)(=O)c1ccc(Br)cc1)NC1CCCCC1,-0.03,
COc1ccc2cc(-c3nc(Cl)c4c5c(sc4n3)CC(C)CC5)c(=O)oc2c1 (centres undefined),-12.7,
Cc1cc2ccccc2n1CCC(=O)O,7.92,
O=C(Cn1cnc2cc([N+](=O)[O-])ccc2c1=O)NC(=O)NCc1ccccc1,0.964,
CCc1ccccc1NC(=S)N(CCN1CCCCCC1)Cc1ccco1,-1.1,
C/C(CC(=O)Nc1cccc(F)c1)=N\NC(=O)C(=O)NC1CCCCC1,-22.7,
O=C1NC(CC(=O)N2CCC(n3c(C4CCC4)nc4cccnc43)CC2)c2ccccc21 (centres undefined),-1.68,
Brc1ccc(-c2csc(N/N=C/c3ccc4c(c3)OCO4)n2)cc1,,8.2 µM (active)
Cc1cc(C2=NNC(=Nc3ccc(S(=O)(=O)N4CCOCC4)cc3)SC2)c(C)n1CC1CCCO1 (centres undefined),,2.91 µM (active)
Cc1ccnc(NC(=O)C2CCN(S(=O)(=O)c3c(C)c(C)cc(C)c3C)CC2)c1,-18.4,
CCOC(=O)c1c(C)nc2c(c1C)c(=O)oc1ccccc12,-2.71,
COc1ccc(OC)c(NC(=O)C2CCCN2S(=O)(=O)c2cccc3nsnc23)c1 (centres undefined),-11.2,

SMILES,"activity change, negative = growth inhibition [%]",Potency
COc1ccc(N2CCN(C(=O)c3ccccc3NC(=O)C3=C(C)OCCS3)CC2)cc1,-29.7,
O=C(N[C@@H](Cc1ccccc1)C(=O)OCc1ccccc1)c1nc[nH]c1C(=O)NC1CCNCC1,0.388,
O=C(CSc1nc2ccccc2c(=O)n1CCCO)NC1CC1,24.5,
O=C(O)c1ccc2c(c1)C(=O)N(NC(=O)c1ccc(O)cc1)C2=O,-0.75,
COC(=O)c1cc2n(n1)CCCNC2=O,12.7,
Cc1cccc([C@@H]2[C@@H]3C(=O)N(C)C(=O)[C@@H]3[C@@H]3C(=O)Nc4ccccc4C(=O)N23)c1,-7.16,
COC(=O)c1cc(NC(=O)CN2CCC(C(N)=O)(N3CCCCC3)CC2)cc(C(=O)OC)c1,-10.4,
O=C(CN1CCN(S(=O)(=O)c2ccc(Cl)s2)CC1)NCc1ccc(Cl)cc1,-29,
N/C(=N\OS(=O)(=O)c1cccc([N+](=O)[O-])c1)c1ccncc1,-5.45,
COCCCNC(=O)Cn1cc(/C=C(\C#N)C(=O)N2CCN(c3ccccc3)CC2)c2ccccc21,-35.8,
CN(c1ccc(C(=O)NCc2ccccn2)cc1)S(C)(=O)=O,1.99,
O=c1[nH]c(N2CCOCC2)nc2ccccc12,-13.4,
CCNC(=O)N1CCCC(C(=O)c2ccc(-c3ccccc3)cc2)C1 (centres undefined),,9.2 µM (active)
O=C(c1ccc(F)cc1)N1CCCC(C(=O)N2CCCCC2)C1 (centres undefined),4.71,
CCOC(=O)Cc1ccc(NC(=O)Nc2c[nH]c(=O)[nH]c2=O)cc1,0.46,
O=C(c1cccc(N2CCCC2=O)c1)N1CCOCC1,-0.431,
CC1CN(C(=O)CCC(=O)NCCCN2CCC(Cc3ccccc3)CC2)c2cc(Cl)ccc2O1 (centres undefined),,18.4 µM (active)
C=CCC1=C/C(=C\c2c(N)n3nc(CC(=O)N4CCOCC4)sc3nc2=O)C=C(OC)C1=O,15.1,
CNC(=O)n1ccc(C(=O)N2CCCCC2)n1,-13.1,
CCCCCCCN=C(C)c1ccccc1O,-1.56,
Cc1cc(Br)cn2c(Cc3cccc(F)c3)c(-c3cccc(Br)c3)nc12,,23.1 µM (active)
Cc1nnc2n1N=C(c1ccc3c(c1)NC(=O)CO3)CS2,5.1,

SMILES,"activity change, negative = growth inhibition [%]",Potency
CC(=O)Nc1nc(C)c(Cc2ccccc2)c(=O)[nH]1,3.66,
O=C(Cn1cc2c(n1)CCCCC2)NCCN1CCOCC1,4.76,
O=C(CCC(=O)c1cccs1)NCc1ccccc1,-14.2,
Cc1ccc(-c2ccc(=O)n(CC(=O)NCCCN3CCCCC3)n2)cc1,-4.15,
COc1cccc(-c2nc(CS(=O)(=O)CC(=O)N3CCN(c4cc(C)ccc4C)CC3)c(C)o2)c1,,3.66 µM (active)
CC(Cc1ccccc1)C(=O)N(C)Cc1ccccc1 (centres undefined),-13.9,
COc1cc(OC)c2ccc(=O)oc2c1C(CCN1CCN(c2ccccc2)CC1)c1ccc2c(c1)OCO2 (centres undefined),,16.4 µM (active)
CN1CCC(N(C)S(=O)(=O)c2ccc(NC(=O)c3cccc(C#N)c3)cc2)CC1,-0.0488,
O=c1cc(O)c(-c2cccc(C(F)(F)F)c2)c(Cl)[nH]1,-13.8,
COc1ccc(NC(=O)NCc2ccc3c(c2)OCO3)c(OC)c1,2.84,
C=C1C(=O)C23C(O)C1CCC2[C@]12COC3(O)C(O)C1C(C)(C)CC[C@H]2O (some centres undefined),,6.51 µM (active)
CCOC(=O)N1CCN(C(=O)C2CCCN(c3ncnc4c3sc3cccc(F)c34)C2)CC1 (centres undefined),,6.51 µM (active)
CC(C)C[C@H](NC(=O)N1CCn2c1nc1ccccc12)C(=O)NC1CC1,17.7,
Cc1cccc(/C(N)=N/OC(=O)c2ccccc2Cl)c1,-18.2,
COc1ccc(-n2cc(CNC3CCOCC3)c(-c3cccc(F)c3)n2)cc1,,20.6 µM (active)
O=C(COC(=O)c1ccccc1Br)Nc1nnc(-c2ccccc2)o1,-7.07,
COc1cccc(NC(=S)C(C#N)=C2N(C)c3ccccc3N2C)c1,3.59,
CN(C)/C=C(/C(=O)c1ccccc1)S(=O)(=O)c1ccc(Cl)cc1,-0.434,
CCOC(=O)CSc1nc2sc3c(c2c(=O)[nH]1)CC(C)(C)OC3,-25.4,
COc1ccc(NC(=O)C2CCCN(S(=O)(=O)c3cccc4cccnc34)C2)cc1OC (centres undefined),-70.6,
